We go through four compounds from PubChem BioAssay (NCATS).

Experiment [1] can be described thus: AP1 Signaling Pathway (AID 357; active = well fitted curve in either direction with a large enough effect, not every such curve was filed as active; also: % is scaled to controls: 0 for no effect and ±100 for the full control effect). Particulars: ME-180 AP-1-bla reporter, EGF-induced, beta-lactamase ratio, 5 h; at 7.69 µM (top of the series) unless noted. A digest of the protocol: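 Cells are seeded overnight, exposed to compound titrations and an EC50 level of EGF for 5 hours at 37 °C, then loaded with CCF4 dye for 2.5 hours. Beta-lactamase activity under the AP-1 element is read as a blue/green ratio.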

Experiment [2] deals with Cytochrome P450 1A2 (Homo sapiens) (UniProt P05177). In words: p450-cyp1a2 (AID 410; calls by dose curve). Summed up:
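O-Demethylation of luciferin 6' methyl ether by human CYP1A2 is monitored as luciferase luminescence. Substrate sits at Km (100uM); enzyme is 20nM. Values are scaled to 57 uM furafylline as maximal inhibition.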

Experiment [3] is described as follows: NFAT Signaling Pathway (AID 444; active = well fitted curve in either direction with a large enough effect, not every such curve was filed as active;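 also: carbachol stimulus at about its EC50 of 1 µM final; % is scaled to controls: 0 for no effect and ±100 for the full control effect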). The note with it: Jurkat NFAT-bla M1, carbachol, beta-lactamase ratio, 5 h; at 7.69 µM (top of the series) unless noted. A digest of the protocol: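 Jurkat cells carrying an NFAT-driven β-lactamase reporter and co-transfected muscarinic M1 receptor were treated with compound plus carbachol (1 uM final, an EC50 level) for 5 h at 37 °C. CCF4 loading followed for 1 h at RT; 460/530 nm ratio gave %activity.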

Experiment [4] in a line: Stat Signaling Pathway (AID 446; active = well fitted curve in either direction with a large enough effect, not every such curve was filed as active;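 also: ME-180 cervical cancer cells given 40 pM IL-6 alongside compound; SIE-controlled beta-lactamase reporter measured as 460/530 nm FRET emission ratio; % is scaled to controls: 0 for no effect and ±100 for the full control effect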). The note with it: ME-180 (cervical carcinoma) SIE beta-lactamase reporter, IL-6 stimulated, 5 h; at 7.69 µM (top of the series) unless noted. Summed up:
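Normalization used AC90 stimulation (300 pM IL-6) and AC90 inhibition (125 nM pan-JAK inhibitor at 40 pM IL-6). The underlying signal is SIE-driven beta-lactamase in ME-180 cells after 5 h IL-6 exposure with compound.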

In experiment [5] the target is Glucocorticoid receptor (Homo sapiens) (UniProt P04150). In words: GR-EFC Redistribution (AID 451; calls by dose curve; also: potency is read from the fitted curve at half-maximal effect). The note with it: CHO-K1 GR-EFC translocation, beta-gal luminescence, 2 h. A digest of the protocol:
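CHO-K1 cells stably expressing nuclear-localized β-gal enzyme acceptor and GR fused C-terminally to the enzyme donor fragment; ligand-driven nuclear translocation restores β-gal by complementation. Compounds titrated up to 46 uM final, 2 h at 37 °C; luminescence read.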

The target in experiment [6] is Mitogen-activated protein kinase 10 (Mus musculus) (UniProt Q61831). Description: JNK3 AlphaScreen Assay (AID 530; active = well fitted curve in either direction with a large enough effect, not every such curve was filed as active;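 also: kinase came from lysate of stimulated human HepG2 cells; signal reports phosphorylation of biotinylated GST-cJun 1-79 at Ser73 with 10 µM ATP; % is scaled to controls: 0 for no effect and ±100 for the full control effect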). Summed up:
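Phosphorylation of biotinylated GST-cJun(1-79) at Ser73 is measured by AlphaScreen proximity luminescence. Enzyme is JNK3 in HepG2 lysates activated with interleukin-1beta and tumor necrosis factor alpha; ATP is 10 uM final.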
(In Alpha technology, singlet oxygen from a donor bead excites a nearby acceptor bead.)

Experiment [7] has as its target 3',5'-cyclic-AMP phosphodiesterase 4B (Homo sapiens) (UniProt Q07343). Description: qHTS Assay for Inhibitors of PDE-IV (AID 607; active = well fitted activation curve with a large enough effect in the main read-out, with a control signal flat, not every such curve was filed as active; also: % of control where 0% means no effect). A digest of the protocol: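 HEK293 ACTOne cells with CNG channel (1000/well), endogenous PDE4; membrane potential dye, compounds up to 22.9 uM final. Fluorescence Ex 535/Em 590; RO 20-1724 (100 uM final) as reference.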
For orientation: qHTS replaces the single test concentration by a dilution series.

Experiment [8] in a line: qHTS Assay for Lipid Storage Modulators (AID 1519; calls by dose curve). The note with it: Drosophila S3 cells, BODIPY lipid droplet/cell ratio, laser cytometry, cells loaded with oleic acid. Summed up: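 Cells seeded at 5,000 per well were treated with compounds over a concentration series and loaded with oleic acid (400 uM, as added). Lipid droplet fluorescence (488 nm excitation, 500-530 nm channel) was read by laser-scanning cytometry and normalized to 20 uM Triacsin C.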

The target of experiment [9] is ATP-dependent 6-phosphofructokinase (Trypanosoma brucei brucei) (UniProt O15648). Description: qHTS Assay to Find Inhibitors of T. brucei phosphofructokinase: hit validation (AID 492961). A digest of the protocol:
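Percent activity derived from corrected luminescence, normalized between 0x and 1x enzyme controls, then fitted to concentration-response curves. Conditions: 1.25 nM PFK, 0.1 mM ATP, 0.5 mM F6P, 45 min RT.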

In experiment [10] the target is Luciferin 4-monooxygenase (Photinus pyralis) (UniProt P08659). In words: Biochemical firefly luciferase enzyme assay for NPC (AID 624030).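 Also: purified P. pyralis luciferase at 10 nM with luciferin and ATP substrate; 0% = DMSO and -100% = full luciferase inhibition by PTC124 control; nearly all actives have a fitted effect of over 70% in size.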 A digest of the protocol:
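Counter-screen for direct inhibition of the luciferase enzyme by approved-drug library compounds, run at 10 nM enzyme in 50 mM Tris acetate (final). Luminescence was read within 5 min of enzyme-buffer addition and normalized to PTC124 versus DMSO (0%).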

Experiment [11] in a line: qHTS profiling for inhibitors of Plasmodium falciparum proliferation (AID 504749).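 Also: 0% = DMSO vehicle and full inhibition = artemisinin control; nearly all actives have a fitted effect of over 60% in size.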 Particulars: P. falciparum in erythrocytes, SYBR Green DNA, 72 h. A digest of the protocol:
(§1)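 Quantitative HTS: compounds pinned into medium, infected erythrocytes added (0.3% parasitemia, 2.5% hematocrit), 72 h culture at 37 C under 5% CO2. Saponin/Triton lysis with SYBR Green I, overnight RT, then fluorescence read.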

Another experiment concerns AS120. Described as above. Particulars: P. falciparum in erythrocytes, SYBR Green DNA, 72 h; series mostly up to 28.7 µM. A digest of the protocol: as §1
In another experiment the test system is CP201. Described as above. Particulars: P. falciparum in erythrocytes, SYBR Green DNA, 72 h; series mostly up to 12.8 µM. A digest of the protocol: as §1
The next experiment has as its system CP238. The experiment is described as above. Particulars: P. falciparum in erythrocytes, SYBR Green DNA, 72 h; series mostly up to 12.8 µM. Summed up:
as §1

The subject of another experiment is CP262. The experiment is described as above. The note with it: P. falciparum in erythrocytes, SYBR Green DNA, 72 h; series mostly up to 12.8 µM. A digest of the protocol:
as §1

Another experiment deals with CP265. The description is as above. Particulars: P. falciparum in erythrocytes, SYBR Green DNA, 72 h; series mostly up to 12.8 µM. A digest of the protocol: as §1
A further experiment concerns FAB9. Described as above. Particulars: P. falciparum in erythrocytes, SYBR Green DNA, 72 h; series mostly up to 12.8 µM. Summed up: as §1
A further experiment concerns JCK. Described as above. The note with it: P. falciparum in erythrocytes, SYBR Green DNA, 72 h; series mostly up to 12.8 µM. A digest of the protocol:
as §1

In experiment [12] the target is Glucocorticoid receptor (Homo sapiens) (UniProt P04150). In words: GR-GFP Redistribution (AID 450;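 active = compounds whose dose series gives a full or clear partial fitted curve of increased nuclear translocation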; also: potency is read from the fitted curve at half-maximal effect). Particulars: U2OS GR-GFP nuclear translocation, laser cytometry, 2 h.
Sequence of Glucocorticoid receptor (Homo sapiens) (P04150 whole entry, looked up, the tested form may be a part): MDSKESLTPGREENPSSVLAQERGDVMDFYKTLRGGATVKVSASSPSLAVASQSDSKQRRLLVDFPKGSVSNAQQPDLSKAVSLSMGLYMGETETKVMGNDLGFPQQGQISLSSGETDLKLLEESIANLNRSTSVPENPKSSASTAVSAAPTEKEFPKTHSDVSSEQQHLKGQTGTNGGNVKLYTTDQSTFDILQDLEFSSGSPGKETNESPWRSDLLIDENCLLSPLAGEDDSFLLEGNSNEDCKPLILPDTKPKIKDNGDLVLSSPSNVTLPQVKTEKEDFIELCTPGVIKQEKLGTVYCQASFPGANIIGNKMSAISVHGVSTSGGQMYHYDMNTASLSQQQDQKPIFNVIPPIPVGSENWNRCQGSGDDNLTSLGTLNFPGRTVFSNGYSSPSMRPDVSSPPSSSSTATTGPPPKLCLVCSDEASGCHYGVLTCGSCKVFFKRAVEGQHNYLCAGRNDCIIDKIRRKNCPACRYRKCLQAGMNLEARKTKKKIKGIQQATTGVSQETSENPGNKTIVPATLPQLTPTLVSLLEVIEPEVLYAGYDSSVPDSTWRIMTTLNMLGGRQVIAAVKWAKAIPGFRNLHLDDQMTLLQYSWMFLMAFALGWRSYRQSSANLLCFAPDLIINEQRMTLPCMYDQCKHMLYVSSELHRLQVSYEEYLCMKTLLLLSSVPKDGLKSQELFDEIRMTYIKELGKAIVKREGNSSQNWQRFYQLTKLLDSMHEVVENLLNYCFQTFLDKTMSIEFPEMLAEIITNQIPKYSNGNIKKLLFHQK
Experiment [13] concerns the target Ubiquitin carboxyl-terminal hydrolase 1 (Homo sapiens) (UniProt O94782). Description: Inhibitors of USP1/UAF1: Pilot qHTS (AID 504865).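 Also: rhodamine fluorescence freed from ubiquitin-rhodamine substrate followed over time; top concentration of the series differs between compounds; % is scaled to controls: 0 for no effect and ±100 for the full control effect; nearly all actives have a fitted effect of over 35% in size.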 A digest of the protocol:
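USP1/UAF1 complex at 1 nM preincubated 15 min at room temperature with compound, then Ub-Rho substrate added at 150 nM final. Fluorescence (480/540 nm) read kinetically in 50 mM HEPES pH 7.8, 0.5 mM EDTA, 1 mM TCEP, 0.1 mg/ml BSA, 0.01% Tween-20.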

Setting [14] is: measured here: cell count channel max response.
[15] abbreviates: measured here: lipid channel max response.
The mark [16] stands for this setting: at 12.8 µM (top of the series), parasite line A.
Setting [17] is: at 12.8 µM (top of the series), parasite line B.

“And” between values parts separate entries of the source, which are not always exact repeats. Identical values can stand only once. Records with an inconclusive call do not appear. The source made the active and inactive calls. Unless noted, calls follow the shape of the dose curve; as a rule, active = well fitted curve in the direction sought with a large enough effect; inconclusive = small, poorly fitted or top-dose-only effect, or another doubt; inactive = no such curve, though single readings can be large; an effect the other way counts as inactive or inconclusive.

Sequence of ATP-dependent 6-phosphofructokinase (Trypanosoma brucei brucei) (O15648 whole entry, looked up): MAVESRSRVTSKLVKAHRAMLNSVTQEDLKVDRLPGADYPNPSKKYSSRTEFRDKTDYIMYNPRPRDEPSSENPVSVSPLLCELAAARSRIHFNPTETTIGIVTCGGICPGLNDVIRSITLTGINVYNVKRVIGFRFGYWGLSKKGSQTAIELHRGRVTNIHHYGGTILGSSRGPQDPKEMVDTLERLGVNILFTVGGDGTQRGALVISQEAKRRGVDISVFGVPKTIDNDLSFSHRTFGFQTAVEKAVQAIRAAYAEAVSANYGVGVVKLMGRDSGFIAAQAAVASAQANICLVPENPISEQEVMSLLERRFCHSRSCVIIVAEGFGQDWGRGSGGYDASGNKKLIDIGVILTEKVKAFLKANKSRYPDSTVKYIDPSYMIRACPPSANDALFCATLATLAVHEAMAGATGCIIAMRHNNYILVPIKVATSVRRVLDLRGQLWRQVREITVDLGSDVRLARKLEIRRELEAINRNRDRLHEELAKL
Sequence of Luciferin 4-monooxygenase (Photinus pyralis) (P08659 whole entry, looked up): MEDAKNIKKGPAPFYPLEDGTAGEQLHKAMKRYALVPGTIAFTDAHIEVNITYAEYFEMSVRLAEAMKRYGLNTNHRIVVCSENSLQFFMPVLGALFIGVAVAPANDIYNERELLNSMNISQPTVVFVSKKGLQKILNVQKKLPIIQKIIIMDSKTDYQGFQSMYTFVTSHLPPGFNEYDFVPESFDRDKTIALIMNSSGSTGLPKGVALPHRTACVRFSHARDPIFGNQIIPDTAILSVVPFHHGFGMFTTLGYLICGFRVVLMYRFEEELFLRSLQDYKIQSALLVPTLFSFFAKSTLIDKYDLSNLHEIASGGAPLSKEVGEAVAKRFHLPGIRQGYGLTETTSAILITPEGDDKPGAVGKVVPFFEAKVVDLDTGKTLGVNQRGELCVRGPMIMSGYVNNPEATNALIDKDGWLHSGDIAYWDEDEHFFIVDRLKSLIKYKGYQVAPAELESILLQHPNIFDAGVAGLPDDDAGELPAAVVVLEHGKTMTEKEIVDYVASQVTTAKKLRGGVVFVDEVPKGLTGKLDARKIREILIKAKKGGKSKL
Sequence of 3',5'-cyclic-AMP phosphodiesterase 4B (Homo sapiens) (Q07343 whole entry, looked up): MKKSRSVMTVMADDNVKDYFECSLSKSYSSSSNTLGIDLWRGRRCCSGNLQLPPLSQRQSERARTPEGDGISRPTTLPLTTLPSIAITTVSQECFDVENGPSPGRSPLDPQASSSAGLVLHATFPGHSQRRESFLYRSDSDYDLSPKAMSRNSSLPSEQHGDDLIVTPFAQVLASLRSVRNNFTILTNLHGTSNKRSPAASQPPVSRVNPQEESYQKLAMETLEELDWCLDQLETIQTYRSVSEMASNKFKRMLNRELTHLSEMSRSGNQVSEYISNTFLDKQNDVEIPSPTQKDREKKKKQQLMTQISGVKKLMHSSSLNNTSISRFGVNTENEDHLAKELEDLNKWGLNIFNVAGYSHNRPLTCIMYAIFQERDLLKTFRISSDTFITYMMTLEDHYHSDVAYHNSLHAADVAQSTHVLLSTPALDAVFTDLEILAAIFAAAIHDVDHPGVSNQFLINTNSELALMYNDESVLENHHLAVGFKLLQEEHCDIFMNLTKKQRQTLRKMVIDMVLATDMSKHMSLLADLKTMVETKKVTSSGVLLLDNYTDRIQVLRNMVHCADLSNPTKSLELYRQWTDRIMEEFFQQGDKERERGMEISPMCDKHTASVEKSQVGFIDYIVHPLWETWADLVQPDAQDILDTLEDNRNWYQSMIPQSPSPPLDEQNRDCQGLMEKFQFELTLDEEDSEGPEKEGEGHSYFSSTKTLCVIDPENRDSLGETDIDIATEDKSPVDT
Sequence of Cytochrome P450 1A2 (Homo sapiens) (P05177 whole entry, looked up): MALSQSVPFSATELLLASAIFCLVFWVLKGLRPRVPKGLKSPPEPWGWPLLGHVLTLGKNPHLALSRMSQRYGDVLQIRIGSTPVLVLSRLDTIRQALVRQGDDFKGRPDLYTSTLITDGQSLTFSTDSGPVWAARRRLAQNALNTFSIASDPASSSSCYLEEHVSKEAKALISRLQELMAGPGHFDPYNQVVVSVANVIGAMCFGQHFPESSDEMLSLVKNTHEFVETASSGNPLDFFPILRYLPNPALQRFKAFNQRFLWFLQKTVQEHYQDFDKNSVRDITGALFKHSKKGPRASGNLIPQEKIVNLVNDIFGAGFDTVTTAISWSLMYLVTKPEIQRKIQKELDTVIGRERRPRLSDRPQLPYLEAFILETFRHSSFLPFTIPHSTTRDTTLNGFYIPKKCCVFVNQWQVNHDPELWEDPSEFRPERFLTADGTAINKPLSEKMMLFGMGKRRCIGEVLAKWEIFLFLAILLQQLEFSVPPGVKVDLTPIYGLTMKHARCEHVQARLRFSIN
Sequence of Ubiquitin carboxyl-terminal hydrolase 1 (Homo sapiens) (O94782 whole entry, looked up): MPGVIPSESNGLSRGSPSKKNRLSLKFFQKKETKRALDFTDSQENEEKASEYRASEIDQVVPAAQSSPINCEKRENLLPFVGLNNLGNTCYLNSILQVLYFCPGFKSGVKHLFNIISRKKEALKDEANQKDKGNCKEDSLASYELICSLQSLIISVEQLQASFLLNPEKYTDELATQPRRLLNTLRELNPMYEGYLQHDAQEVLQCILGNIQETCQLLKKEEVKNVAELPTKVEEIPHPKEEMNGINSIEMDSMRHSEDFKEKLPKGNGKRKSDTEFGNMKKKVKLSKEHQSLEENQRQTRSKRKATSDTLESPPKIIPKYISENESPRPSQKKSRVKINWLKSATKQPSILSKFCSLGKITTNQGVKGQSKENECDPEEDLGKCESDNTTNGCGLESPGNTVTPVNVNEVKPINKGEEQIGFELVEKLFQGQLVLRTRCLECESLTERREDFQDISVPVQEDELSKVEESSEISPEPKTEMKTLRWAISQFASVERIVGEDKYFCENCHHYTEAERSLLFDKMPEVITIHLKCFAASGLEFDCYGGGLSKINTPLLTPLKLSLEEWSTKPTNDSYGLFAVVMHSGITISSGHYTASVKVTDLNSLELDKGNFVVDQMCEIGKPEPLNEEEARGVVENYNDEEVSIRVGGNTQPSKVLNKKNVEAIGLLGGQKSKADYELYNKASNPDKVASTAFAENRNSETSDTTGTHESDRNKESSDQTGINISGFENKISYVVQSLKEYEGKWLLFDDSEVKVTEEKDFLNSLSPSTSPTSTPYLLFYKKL

On to `CCN[C@@H]1C[C@H](C)S(=O)(=O)c2sc(S(N)(=O)=O)cc21`, for which the activity change, negative = inhibition was -11.2% [at 17.2 µM] (inactive) in [1], -16.8% [at 17.2 µM] (inactive) in [3] and -5.41% (inactive) in experiment [8] (at 25.7 µM (top of the series)). Also, the Potency entry (in experiment [2]; in [6]; in experiment [7]; in the experiment on AS120; in the experiment on CP201; in the experiment with CP238) was “inactive” throughout. The Potency result with CP262, in the experiment with CP265, with FAB9 and with JCK was “inactive” in each case. For the same compound, the activity, negative = inhibition was -13.1% [at 17.2 µM] (inactive) in experiment [4]; 7.35% (inactive) in experiment [11] (at 28.7 µM (top of the series), parasite line A); 9.64% (inactive) in experiment [11] (at 28.7 µM (top of the series), parasite line B). Also, in experiment [5], the Potency is > 20.6 µM (inactive). For the same compound, the results for the max response in experiment [8] (setting [14]) and in [8] (setting [15]) were -1.77% and -5.35%, respectively. Besides, the result in [9] and in [10] was inactive.
`C[C@@H](C(=O)O)c1ccc(C(=O)c2cccs2)cc1`: the activity change, negative = inhibition is 4.04% [at 17.2 µM] (inactive) in experiment [1], -1.88% [at 17.2 µM] (inactive) in experiment [3] and 0.809% (inactive) in experiment [8] (at 25.7 µM (top of the series)). The Potency entry (in [2]; in experiment [6]; in experiment [7]; in experiment [13]; with AS120; in the experiment with CP201) was “inactive” each time. Further, the Potency entry with CP238, with CP262, with CP265, with FAB9 and in the experiment with JCK was “inactive” in each case. Further, the activity, negative = inhibition was 1.29% [at 17.2 µM] (inactive) in experiment [4], 0.517% (inactive) in experiment [11] (setting [16]) and 11.1% (inactive) in experiment [11] (setting [17]). The Potency in experiment [12] and in [5] was > 20.6 µM (inactive) each time. Moreover, the max response in experiment [8] (setting [14]) is -2.83%; in experiment [8] (setting [15]), -2.07%. Also, the outcome in experiment [9] and in [10] was inactive.
For `C[n+]1ccccc1/C=N\O`, the activity change, negative = inhibition in experiment [1] is 1.66% [at 17.2 µM] (inactive); in experiment [3], 3.73% [at 17.2 µM] (inactive); in experiment [8] (at 25.7 µM (top of the series)), -1.41% (inactive). In addition, the Potency entry (in experiment [2]; in [6]; in [7]; with AS120; in the experiment with CP201; in the experiment on CP238) was “inactive” each time. In addition, the Potency entry in the experiment with CP262, with CP265, in the experiment on FAB9 and in the experiment on JCK was “inactive” throughout. For the same compound, the activity, negative = inhibition in experiment [4] is 2.75% [at 17.2 µM] (inactive); in experiment [11] (setting [16]), 14% (inactive); in experiment [11] (setting [17]) it was 8.58% (inactive). In addition, the Potency in [12] and in experiment [5] was > 20.6 µM (inactive) throughout. Further, the max response in experiment [8] (setting [14]) is -5.77%; in experiment [8] (setting [15]), -7.21%. The compound was classed as inactive in experiment [9] and in [10].
Regarding `CCN1CCC[C@@H]1CNC(=O)c1cc(S(N)(=O)=O)ccc1OC`, the activity change, negative = inhibition in [1] was 5.34% [at 38 µM] (inactive) and 0.665% [at 38 µM] (inactive); in experiment [3], -3.07% [at 38 µM] (inactive) and -10.9% [at 38 µM] (inactive); in experiment [8] (at 57.5 µM (top of the series)), 3.26% (inactive). In addition, the Potency result in experiment [2], in experiment [6] and in experiment [7] was “inactive” in each case. For the same compound, in experiment [4], the activity, negative = inhibition is 26.6% [at 38 µM] (inactive). Further, the Potency in [12] and in experiment [5] was > 46 µM (inactive) throughout. Further, the max response in [8] (setting [14]) is -12.9%; in [8] (setting [15]), -11.7%.
